# Assay results as given in PubChem BioAssay AID1347048 (National Center for Advancing Translational Sciences (NCATS), 2019).
# Screen size: about 76,000 compounds; about 1,200 (1.6%) were called active. Inconclusive results (about 4%) are left out. For the sample, actives were picked, then their nearest neighbours and some compounds at random. Values without a mark were called inactive. Calls follow the shape of the full dose curve.
# Target: Atrial natriuretic peptide receptor 1 (Homo sapiens) (UniProt P16066)
# Test: Natriuretic polypeptide receptor (hNpr1) antagonism - Primary qHTS; also: nearly all actives have a fitted effect of over 60% in size
# Details: HEK293 hNpr1 GloSensor cGMP, ANP-stimulated luminescence; series mostly up to 46.3 µM; activity change, negative = inhibition: at the top concentration
# Description: Pruritus or itch, is an irritating skin sensation that creates a need to scratch, and ranges from mildly unpleasant and passing to acute and persistent sensations. […] Conventional treatments include topical anti-inflammatory agents, anti-histamines, and emollients, which are aimed at managing the itchy sensation and not the underlying disease. The treatment of pruritus remains a diagnostic and therapeutic challenge. Neurotransmission in the spinal cord from primary pruriceptors to second order neurons is a necessary step that eventually results in the sensation of itch. At this synapse, primary pruriceptors use the neuropeptide natriuretic polypeptide B (NppB) to activate its cognate receptor Natriuretic polypeptide receptor 1 (Npr1) on second order neurons. Inhibition of this step is a new potential strategy to inhibit acute and chronic itch. In order to identify small molecular compounds that can inhibit the Npr1 receptor we developed a high-throughput assay to probe inhibition of the receptor guanylate cyclase Npr1. The assay was designed taking advantage of Promega's GloSensor[TM] technology (Fan, F. et al. 2008). It involves the expression of a cyclic guanosine monophosphate (cGMP) biosensor, comprised of a firefly luciferase variant that was coupled to the cGMP binding domain of human phosphodiesterase 5A, and loading of cells with a cell-permeable luciferase substrate to monitor cGMP production by Npr1 in real time in live cells. In detail, we generated human embryonic kidney 293 cells stably expressing the human Npr1 and the cGMP GloSensor[TM] pGS-40F. Stimulating these cells with the Npr1 agonists human NppA or NppB, luciferase-induced light production could be detected in a dose-dependent manner. We also generated HEK293 cells stably expressing human Npr2 and pGS-40F and cells only expressing pGS-40F to conduct secondary counter screens. In these cells, NppC or sodium nitroprusside were used to stimulate Npr2 or soluble guanylate cyclase which is endogenously expressed in HEK293 cells, respectively. REFERENCE F. Fan, B. F. Binkowski, B. L. Butler, P. F. Stecha, M. K. Lewis, K. V. Wood, Novel genetically encoded biosensors using firefly luciferase. ACS Chem. Biol., 2008, 3: 346-351 .
# PROTOCOL TABLES (as described by Inglese J, Shamu CE and Guy RK. 2007) SEQUENCE No. (e.g., 1, 2, 3, etc.); […] (e.g., Cells, Incubation, Reagent, etc.); VALUE and DESCRIPTION. GLOSENSOR PROTOCOL 1. Cells. Seed 1500 HEK293 cGMP-sensor cells expressing hNpr1 per well in 4uL into Greiner 1536-well white/solid bottom high base, tissue culture-treated plates. 2. Incubation. Incubate plated cells at 37C in 5% CO2, 95% RH overnight. 3. Reagent. Add 1uL per well GloSensor reagent from Promega (2% final concentration) or CO2 independent media vehicle control to respective columns of Greiner 1536-well plates. 4. Incubation. Incubate plated cells at room temperature for 2 h, protect from light. 5. Compounds. Library compounds and A-71915 control added at 23 nL per well, transferred by Pin Tool. 6. Incubation. Incubate plated cells for 30 min. at room temperature, protect from light. 7. Detector. GloSensor baseline pre-read luminescence measured using CCD-based camera (Viewlux). 8. Compound. Add 1uL of hNppA peptide to 0.1 nM final concentration to stimulate hNpr1 or CO2 independent media as vehicle control. 9. Incubation. Incubate treated cells at room temperature for 20 min., protect from light. 10. Detector. GloSensor post-hNppA luminescence measured using CCD-based camera (Viewlux). NOTES (numbers refer to Sequence numbers above) 1. HEK293 cells expressing hNpr1 and GIP/pGS-40F grown to 85-95% confluence (48-72 h) in T175 culture flasks (CO2 independent media supplemented with 10% FBS, 1% Pen/Strep antibiotics and 1 ug/mL puromycin). Trypsinize and harvest cells from T175 culture flasks and filter through 40 um cell strainer. Cells counted with Invitrogen Countess (30,000,000 - 50,000,000 cells/flask). […]
# % is scaled to controls: 0 for no effect and ±100 for the full control effect; potency is read from the fitted curve at half-maximal effect.
# Atrial natriuretic peptide receptor 1 (Homo sapiens), sequence (P16066 whole entry, looked up): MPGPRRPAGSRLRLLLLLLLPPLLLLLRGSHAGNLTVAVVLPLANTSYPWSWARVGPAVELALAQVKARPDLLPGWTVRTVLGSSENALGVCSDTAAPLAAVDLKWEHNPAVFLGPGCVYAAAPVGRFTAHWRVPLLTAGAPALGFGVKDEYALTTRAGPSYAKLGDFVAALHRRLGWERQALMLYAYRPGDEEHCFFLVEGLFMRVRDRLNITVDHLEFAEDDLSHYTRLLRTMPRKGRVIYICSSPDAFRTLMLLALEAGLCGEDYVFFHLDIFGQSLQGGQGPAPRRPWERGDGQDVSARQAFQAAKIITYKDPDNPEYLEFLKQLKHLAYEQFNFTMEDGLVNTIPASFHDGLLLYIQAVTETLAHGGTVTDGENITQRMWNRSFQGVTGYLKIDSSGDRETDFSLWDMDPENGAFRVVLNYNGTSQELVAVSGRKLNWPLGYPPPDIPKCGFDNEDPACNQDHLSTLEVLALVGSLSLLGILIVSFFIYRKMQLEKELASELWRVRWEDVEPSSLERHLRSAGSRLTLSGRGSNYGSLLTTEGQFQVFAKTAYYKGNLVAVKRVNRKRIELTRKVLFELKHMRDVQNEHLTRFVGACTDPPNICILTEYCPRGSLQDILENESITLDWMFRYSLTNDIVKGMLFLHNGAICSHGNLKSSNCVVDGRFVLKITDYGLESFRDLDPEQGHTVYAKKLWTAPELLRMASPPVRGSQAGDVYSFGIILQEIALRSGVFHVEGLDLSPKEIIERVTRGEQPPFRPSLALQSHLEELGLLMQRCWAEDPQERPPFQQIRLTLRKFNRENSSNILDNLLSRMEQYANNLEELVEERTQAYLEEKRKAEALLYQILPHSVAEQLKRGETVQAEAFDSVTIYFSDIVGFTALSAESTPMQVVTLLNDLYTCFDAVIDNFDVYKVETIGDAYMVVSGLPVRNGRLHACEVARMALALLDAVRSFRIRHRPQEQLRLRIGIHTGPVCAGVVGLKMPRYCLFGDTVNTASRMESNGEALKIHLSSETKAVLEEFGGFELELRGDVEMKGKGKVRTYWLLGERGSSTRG
SMILES,"activity change, negative = inhibition",Potency
COc1ccccc1-c1cc(-c2cn[nH]c2)c2cncn2c1,-9.24% [at 70.6 µM],
CN(CCc1cn[nH]c1)c1ccc(-c2nc(-c3ccccc3F)no2)cn1,,8.91 µM (active)
O=C(Cn1nc2n(c1=O)CCCC2)Nc1ccc(Cl)cc1,5.33%,
COc1cccc(N2CC3(COCC2=O)CN(c2ccc(C(F)(F)F)cn2)C3)n1,-16.6% [at 70.6 µM],
Cc1ccc(-c2ncc(C(=O)Nc3ccccc3C)c(-c3ccncc3)n2)cc1,-5.03%,
O=C([C@H]1CCC[C@H](O)C1)N(CCC1=CCCCC1)Cc1ccccc1,0.789%,
COc1ccc(CNC(=O)c2cc3c(s2)CN(C2CC2)C3)cc1OC,-7.63%,
CN(C)Cc1nnc(C2CC(NC(=O)c3cn4cccnc4n3)C2)n1C (stereo not given),9.29%,
Cn1cnc(S(=O)(=O)N2CCCC(Cc3noc(-c4cnccn4)n3)C2)c1 (stereo not given),-0.0449%,
CCCNc1ccc2nnc(C)n2n1,2.13%,
Cc1ccccc1CC(=O)N1CCC[C@H]1c1nc(-c2ccccc2Cl)no1,-12.8%,
CC(C)N1Cc2cc(C(=O)Nc3cccc4c3CCCC4)sc2C1,-13.9%,
COCC(=O)N1CCCC(c2nc(-c3ccc(C)nn3)no2)C1 (stereo not given),1.03%,
CN(C)c1cccc(-c2cn(C)c(=O)n3cc(COc4ccc(Cl)cc4)nc23)c1,-2.64% [at 70.6 µM],
CN(C)c1ccc(C(=O)N2CCN(C(=O)c3nnn4c3COC(c3ccc(Cl)cc3)C4)CC2)cc1 (stereo not given),-13%,
O=C1CCCCCN1C1CCN(Cc2ccc(C(F)(F)F)cc2)CC1,-16.4%,
COc1ccc(C(=O)N2CCCC(Cc3nc(C4CCOCC4)no3)C2)cc1 (stereo not given),-11.9%,
O=C(Nc1ccc(Oc2ccccc2)cc1)O[C@@H]1CO[C@H]2[C@@H]1OC[C@@H]2NS(=O)(=O)c1cccs1,,12.6 µM (active)
Cc1cn2nc(C(=O)NCC(C)c3ccccc3)cc2c(N2CCCC2)n1 (stereo not given),16.1%,
NC(=O)C1CCCN(CC(=O)Nc2nc3ccccc3[nH]2)C1 (stereo not given),7.47%,
O=C(c1ccoc1)N1CCN(C(=O)c2nnn3c2COC(c2ccc(Cl)cc2)C3)CC1 (stereo not given),-24.7%,
O=c1[nH]c(C2CCN(Cc3ccc(F)cc3)CC2)nn1Cc1ccccc1,-2.72%,
O=C(C1CC1)N1CCCC(c2noc(COc3ccccc3F)n2)C1 (stereo not given),2.7%,
CN(C)c1cccc(-c2cnc(Nc3cnccn3)c3c2CCO3)c1,-2.41% [at 70.6 µM],
Cc1cc(-c2cn(C)c(=O)n3cc(COc4ccccc4)nc23)ccn1,,25.1 µM (active)

SMILES,"activity change, negative = inhibition",Potency
CC(C)(C)C(=O)N1CC[C@@H](CC(=O)O)[C@@H](CCN2CCN(c3cccc(C(F)(F)F)c3)CC2)C1,5.62%,
CCc1noc(-c2cn(C3CCN(C(=O)c4cccc(OC)c4)C3)nn2)n1 (stereo not given),-1.19%,
O=C(NC[C@H]1O[C@H](Cc2cc(-c3ccccc3)on2)CC[C@@H]1O)C1CCC1,3.18% [at 70.6 µM],
O=C(Nc1ccc(Cl)cc1)c1nc2c(o1)CCN(Cc1ccsc1)CC2,,8.91 µM (active)
Cc1noc(C)c1-c1cc(-c2cncnc2)cn2cncc12,0.541% [at 70.6 µM],
O=C(c1ccccn1)N1CC(Oc2ccc(-c3noc(C4CC4)n3)cc2)C1,,14.1 µM (active)
O=C(Nc1ccc(Oc2ccccc2)cc1)O[C@@H]1CO[C@H]2[C@@H]1OC[C@@H]2NCC1CC1,-1.22% [at 70.6 µM],
CC(=O)N1CCCC(c2nn(-c3ccccc3)c(=O)[nH]2)C1 (stereo not given),-9.12% [at 70.6 µM],
CC(=O)N1CCC(N2C[C@H](O)C[C@H]2C(=O)NC2CCCCC2)CC1,3.14%,
O=C(c1nc2ccccc2[nH]1)N1CCNc2cnc(Nc3ccc(-n4ccnc4)cc3)nc2C1,-12.9%,
C(=C\c1ccccc1)/CN1CCN(c2ncncn2)CC1,-30%,
N#Cc1cccc(CN2CCC(C3=NC(O)c4cc(F)ccc4N3)CC2)c1 (stereo not given),,8.91 µM (active)
O=c1[nH]c(C2CCN(Cc3ccccc3)CC2)nc2ccc(F)cc12,1.49% [at 70.6 µM],
O=C(NCc1ccc(Cl)cc1)c1cccn2nccc12,-5.27% [at 70.6 µM],
O=C(NCC1CC1)c1nc2c(o1)CCN(Cc1cccc(F)c1F)CC2,,22.4 µM (active)
COc1ccccc1-c1[nH]nc2ncc(C(=O)N3CCN(Cc4ccccc4)CC3)nc12,0.0858% [at 70.6 µM],
O=C(c1cccc(O)c1)N1CCNc2cnc(Nc3cccc(F)c3)nc2C1,,22.4 µM (active)
CCc1nc2c(c(-c3ccc(Cl)cc3)n1)CN(CCC(C)C)CC2,-1.49%,
COC(=O)N1CCCc2nc(C)nc(-c3ccc(O)cc3)c2C1,2.32% [at 70.6 µM],
COc1ccc(-c2noc(CC3CCN(C(=O)Cc4ccc(C)cc4)CC3)n2)cc1,,15.8 µM (active)
Cc1ccc(OCc2nc(C3CCN(C(=O)CCc4nc5ccc(Cl)cc5[nH]4)CC3)no2)cc1,,11.2 µM (active)
COc1ccc(C)cc1NC(=O)Nc1cccc(-c2ccc(N3CCCCC3)nn2)c1,,10 µM (active)
COc1ccc(NC(=O)N[C@@H]2C=C[C@@H](c3c(C)nn(-c4ccc(C(C)(C)C)cc4)c3C)C2)cc1,-18.6%,
COCc1ccc2c(c1)c(OC(C)(C)C(=O)N1CCN(C)CC1)nn2Cc1cccnc1,2.14% [at 70.6 µM],
CN(C)C(=O)C1CN(C(=O)Nc2ccc(F)cc2F)CC12CCOCC2 (stereo not given),-8.52%,
